Our source for the Potency values is PubChem BioAssay (NCATS).

Structures are written as SMILES. Several values for one entry are separate records, joined by “and”; a condition that tells them apart may be missing. Identical values can stand only once. Inconclusive results are not listed. Activity calls are given as the source filed them. Unless noted, calls follow the shape of the dose curve; as a rule, active = well fitted curve in the direction sought with a large enough effect; inconclusive = small, poorly fitted or top-dose-only effect, or another doubt; inactive = no such curve, though single readings can be large; an effect the other way counts as inactive or inconclusive.

For assay [1], the target named is Calcium and integrin-binding protein 1 (Homo sapiens) (UniProt Q99828). In words: Primary qHTS for Identification of Calcium Integrin Binding Protein 1 (CIB1) Competitor (AID 1508620).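 Also: GST tagged CIB1 binding a fluorescein labelled alphaIIb integrin peptide tracer; top concentration of the series differs between compounds.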 Particulars: CIB1-GST / FITC-alphaIIb peptide fluorescence polarization; series mostly up to 114 µM. Summed up:
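CIB1-GST (1 uM final) and compound incubated 15 min at room temperature before adding FITC-alphaIIb peptide tracer (100 nM final). Competition for binding read by fluorescence polarization (ex 480, em 540) after another 15 min at room temperature.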
On the technique in general: qHTS replaces the single test concentration by a dilution series.

For assay [2], the target named is Cytochrome P450 2D6 (Homo sapiens) (UniProt P10635). In words: Cytochrome P450 family 2 subfamily D member 6 (CYP2D6) small molecule antagonists: luciferase biochemical (cell-free) qHTS assay (AID 1645840; active = well fitted curve in the direction sought with a large enough effect in the repeat runs; an effect the other way counts as inactive or inconclusive; also: nearly all actives have a fitted effect of over 55% in size; also: potency is read from the fitted curve at half-maximal effect). Particulars: P450-Glo CYP2D6 enzyme, luciferin luminescence, 1 h; series mostly up to 57.4 µM. Summed up:
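P450-Glo luminescent screen: recombinant CYP2D6 enzyme–proluciferin substrate mix preincubated with compound 10 min at room temperature, then NADPH regeneration added for 1 h at room temperature. Detection reagent added for 20 min; luciferin light read as relative luminescence units.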

Assay [3] has as its target Cytochrome P450 2C9 (Homo sapiens) (UniProt P11712). In words: Cytochrome P450 family 2 subfamily C member 9 (CYP2C9) small molecule antagonists: luciferase biochemical (cell-free) qHTS assay (AID 1645842; active = well fitted curve in the direction sought with a large enough effect in the repeat runs; an effect the other way counts as inactive or inconclusive; also: nearly all actives have a fitted effect of over 55% in size; also: potency is read from the fitted curve at half-maximal effect). Particulars: P450-Glo CYP2C9 enzyme assay, luciferin luminescence; series mostly up to 57.4 µM. Summed up:
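Luminescence, after 20 min with luciferin detection reagent, reflected CYP2C9 turnover during a 1 h NADPH-driven reaction at 37C. Enzyme-substrate mix contained 0.4% bovine serum albumin and was preincubated with compound 10 min at room temperature.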

Assay [4] in a line: Primary qHTS for inhibitors of nuclear receptor binding SET domain protein 2 (NSD2) in an isogenic RCH-ACV NSD2 p.E1099K mutant (9B) (AID 1645876). Also: nearly all actives have a fitted effect of over 70% in size. Also: potency is read from the fitted curve at half-maximal effect. Particulars: RCH-ACV NSD2 E1099K (9B) viability, CellTiter-Glo, 72 h; series mostly up to 44.9 µM.
Assay [5] concerns the target N-terminal Xaa-Pro-Lys N-methyltransferase 1 (Homo sapiens) (UniProt Q9BV86). In words: Confirmatory qHTS for Inhibitors of N-terminal methyltransferase 1 (NTMT1): MTaseGlo Assay (AID 1645874). Also: potency is read from the fitted curve at half-maximal effect; nearly all actives have a fitted effect of over 65% in size. Particulars: NTMT1 enzyme, MTase-Glo SAH luminescence; series mostly up to 100 µM. Summed up: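 qHTS format: NTMT1 125 nM, SAM 100 uM, peptide SPKRIA 1 uM final; 15 min compound preincubation, 30 min reaction at room temperature. MTase-Glo luminescence.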

The nature of assay [6]: Primary qHTS for inhibitors of nuclear receptor binding SET domain protein 2 (NSD2) in an RCH-ACV wild type WT cells (2C) (AID 1645877). Also: potency is read from the fitted curve at half-maximal effect; nearly all actives have a fitted effect of over 70% in size. Particulars: RCH-ACV (leukaemia line) NSD2 WT (2C) viability, CellTiter-Glo, 72 h; series mostly up to 44.9 µM.

Cytochrome P450 2C9 (Homo sapiens), sequence (P11712 whole entry, looked up): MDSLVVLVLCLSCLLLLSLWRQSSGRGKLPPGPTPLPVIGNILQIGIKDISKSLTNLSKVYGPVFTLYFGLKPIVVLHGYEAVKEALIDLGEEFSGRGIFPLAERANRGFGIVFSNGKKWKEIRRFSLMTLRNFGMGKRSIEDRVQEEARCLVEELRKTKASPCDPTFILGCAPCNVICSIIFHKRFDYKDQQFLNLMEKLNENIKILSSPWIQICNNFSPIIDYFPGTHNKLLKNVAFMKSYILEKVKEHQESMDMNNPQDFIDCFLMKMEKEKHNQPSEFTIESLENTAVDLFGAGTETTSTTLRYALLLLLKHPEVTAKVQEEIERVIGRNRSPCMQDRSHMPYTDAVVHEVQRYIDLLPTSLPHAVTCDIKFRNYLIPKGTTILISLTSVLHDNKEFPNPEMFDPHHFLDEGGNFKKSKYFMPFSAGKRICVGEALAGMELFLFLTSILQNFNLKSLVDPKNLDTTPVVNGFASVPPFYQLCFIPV
Cytochrome P450 2D6 (Homo sapiens), sequence (P10635 whole entry, looked up): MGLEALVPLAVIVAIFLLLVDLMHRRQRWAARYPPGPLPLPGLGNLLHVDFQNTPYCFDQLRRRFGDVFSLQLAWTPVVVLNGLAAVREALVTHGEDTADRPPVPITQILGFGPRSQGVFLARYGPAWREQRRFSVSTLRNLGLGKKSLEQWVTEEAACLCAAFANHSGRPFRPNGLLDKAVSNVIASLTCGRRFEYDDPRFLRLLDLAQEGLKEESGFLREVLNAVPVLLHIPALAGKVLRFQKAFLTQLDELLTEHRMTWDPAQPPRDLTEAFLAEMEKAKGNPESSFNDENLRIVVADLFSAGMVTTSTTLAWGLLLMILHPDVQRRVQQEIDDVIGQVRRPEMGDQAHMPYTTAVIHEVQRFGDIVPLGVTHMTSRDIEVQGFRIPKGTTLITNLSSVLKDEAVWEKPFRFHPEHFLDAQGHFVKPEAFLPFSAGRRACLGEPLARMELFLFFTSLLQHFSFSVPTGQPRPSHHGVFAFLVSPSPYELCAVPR
Calcium and integrin-binding protein 1 (Homo sapiens), sequence (Q99828 whole entry, looked up): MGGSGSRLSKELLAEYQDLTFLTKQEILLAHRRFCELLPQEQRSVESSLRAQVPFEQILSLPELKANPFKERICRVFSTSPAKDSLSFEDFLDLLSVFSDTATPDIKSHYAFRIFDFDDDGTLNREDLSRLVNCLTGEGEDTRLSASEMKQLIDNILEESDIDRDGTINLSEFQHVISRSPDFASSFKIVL
N-terminal Xaa-Pro-Lys N-methyltransferase 1 (Homo sapiens), sequence (Q9BV86 whole entry, looked up): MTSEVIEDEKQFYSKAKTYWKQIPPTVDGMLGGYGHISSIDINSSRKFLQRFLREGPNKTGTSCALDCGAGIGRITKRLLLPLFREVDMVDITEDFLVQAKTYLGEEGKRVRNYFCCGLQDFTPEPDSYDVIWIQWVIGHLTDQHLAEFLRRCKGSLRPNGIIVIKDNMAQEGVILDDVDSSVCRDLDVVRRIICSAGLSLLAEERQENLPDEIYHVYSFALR

As for `CN(C)[C@@H]1CCc2[nH]c3ccc(NC(=O)c4ccc(F)cc4)cc3c2C1`, the Potency result in assay [1], in assay [2] and in assay [3] was “inactive” each time.

With `O=C(NCC(=O)N1CCCC1)Nc1ccc2cnccc2c1`, the Potency entry in assay [1] and in assay [3] was “inactive” throughout. Further, the Potency in assay [2] was 12 µM (active).

Take `CCOC(=O)C1=Cc2ccc(C(F)(F)C(F)(F)F)cc2N=C(N)C1`: the Potency result in assay [1] was “inactive”. For the same molecule, the Potency in assay [2] is 3.01 µM (active); in assay [3] it was 12 µM (active).

With `CCc1cnc(N2CCC(c3nc(COc4ccc(-n5cnnn5)cc4)cs3)CC2)nc1`, the Potency entry in assay [1], in assay [2] and in assay [3] was “inactive” in each case.

Consider `COC(=O)c1cc(Br)cnc1N1CCC(NC2CCCCC2)C(O)C1` (stereo not given), for which the Potency result in assay [1], in assay [3] and in assay [4] was “inactive” in each case. The Potency in assay [2] is 0.019 µM (active).

On to `COc1cccc(OCCCN)c1-c1cc(Nc2cnc(C#N)cn2)n[nH]1`, for which the Potency entry in assay [1] and in assay [3] was “inactive” each time. Besides, the Potency in assay [2] was 6.74 µM (active); in assay [5], 50.1 µM (active) and 21.8 µM (active); in assay [4] it was 0.0103 µM (active); in assay [6] it was 0.0103 µM (active).

With `CC(C)S(=O)(=O)NC[C@H](C)c1ccc(-c2ccc(CCNS(C)(=O)=O)cc2)cc1`, the Potency result in assay [1] and in assay [2] was “inactive” in each case. Also, the results for the Potency in assay [3] and in assay [4] were 10.7 µM (active) and 6.49 µM (active), respectively.

On to `N#Cc1cc(-c2ccnc(Nc3ccc(N4CCOCC4)cc3)n2)ccc1OC1CCOCC1`, for which the Potency entry in assay [1] and in assay [2] was “inactive” each time. Moreover, the Potency was 2.13 µM (active) in assay [3] and 1.45 µM (active) in assay [4].

For `Cc1[nH]c(/C=C2\C(=O)Nc3cc(-c4ccccc4)ccc32)c(C)c1CCC(=O)O`, the Potency entry in assay [1] and in assay [2] was “inactive” in each case. The Potency is 12 µM (active) in assay [3], 49.4 µM (active) in assay [5], 23 µM (active) in assay [4] and 23 µM (active) in assay [6].

For `Cc1cn2cc(C(=O)N(C)CCO)cc(NC3CCOc4cccc(C)c43)c2n1` (stereo not given), the Potency result in assay [1], in assay [2] and in assay [4] was “inactive” throughout. In addition, in assay [3], the Potency is 19 µM (active).
